The values below come from PubChem BioAssay (NCI).

About 83,000 compounds went through this panel and 20% of them were active in at least one assay; those are over-represented in the sample as a whole.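 Single-dose data. Exposure time 48 hours. Values below 10 considered active.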 A number with no mark means an inactive call. The source made the active and inactive calls.

The test concerns HL-60(TB) leukemia. The experiment in a line: NCI-60 one-dose screen, 48 h (100 = growth as untreated, 0 = no growth, -100 = all killed). The note with it: 10 µM unless noted.
In the case of `CCOc1ccc(-n2nc(C(=O)Nc3cc(OC)c(OC)c(OC)c3)nc2-c2cc(OC)c(OC)c(OC)c2)cc1`, the growth is 98.2%.
On to `CCOS(=O)(=O)c1c(C(C)C)cc(C(C)C)cc1C(C)C`, for which the growth is 89%.
With `CCCC[n+]1c(/C=C\c2c(OC)cc(OC)cc2OC)ccc2ccccc21`, the growth was -58.8% (active).
